Assay results reported in PubChem BioAssay (Tox21).
Records with an inconclusive call do not appear. A call without a number means that no potency is given here. A number with no mark means an inactive call. Calls of active or inactive are those of the source. Calls follow the shape of the dose curve; as a rule, active = well fitted cell-killing curve with a large enough effect in the repeat runs; inconclusive = weak or mixed curves, or effect the other way; inactive = flat fitted curve, though single readings scatter.

Columns and labels:
[1] = cAMP Responsive Elements (CRE) small molecule antagonists, cell-based qHTS assay: qHTS cell viability counter screen (AID 2060913); also: nearly all actives have a fitted effect of over 40% in size
Outline: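 Cytotoxicity read in the same wells as the CRE-bla HEK293T antagonist assay: after 3 h compound with 0.25 uM NKH477 final and 2 h beta-lactamase substrate, CellTiter-Glo luminescence measured.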

[2] = cAMP Responsive Elements (CRE) small molecule agonists, cell-based qHTS assay: qHTS cell viability counter screen (AID 2060914); also: nearly all actives have a fitted effect of over 50% in size
Outline: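 In the same wells as the reporter read, viability of CRE-bla HEK 293T cells was quantified by CellTiter-Glo luminescence after a 3 h compound exposure.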
Potency is read from the fitted curve at half-maximal effect.

C=CCOCC1CO1 (centres undefined)
Potency [1]: inactive | Potency [2]: inactive

CCOP(=O)(O)C(N)=O
Potency [1]: inactive | Potency [2]: inactive

CC(C)(N)Cc1ccccc1Cl
Potency [1]: inactive | Potency [2]: inactive

CC1=C(C(=O)Nc2ccccc2)S(=O)(=O)CCO1
Potency [1]: inactive | Potency [2]: inactive

O=C(CCl)c1ccccc1
Potency [1]: inactive | Potency [2]: inactive

O=[N+]([O-])c1ccccc1CCl
Potency [1]: inactive | Potency [2]: inactive

CC(=O)OCC1=C(C(=O)O)N2C(=O)[C@@H](N)[C@H]2SC1
viability change, negative = cytotoxic [1]: -1.82% [at 18.9 µM] | activity change, negative = cytotoxicity [2]: 1.16% [at 18.9 µM]

COC(=O)c1ccccc1S(=O)(=O)NC(=O)N(C)c1nc(C)nc(OC)n1
Potency [1]: inactive | Potency [2]: inactive

Cc1cc(Cl)ccc1N
Potency [1]: inactive | Potency [2]: inactive

C[C@]12C=CC3=C4CCC(=O)C=C4CC[C@H]3[C@@H]1CC[C@@H]2O
Potency [1]: inactive | Potency [2]: inactive

COc1cc(CCN)cc(OC)c1OC
Potency [1]: inactive | Potency [2]: inactive

N#CCBr
Potency [1]: inactive | Potency [2]: inactive

CCN(CC)CCO
Potency [1]: inactive | Potency [2]: inactive

CN(C)CCc1c[nH]c2cccc(OP(=O)(O)O)c12
Potency [1]: inactive | Potency [2]: inactive

COC(=O)C(C)Oc1ccc(Oc2ccc(Cl)cc2Cl)cc1 (centres undefined)
Potency [1]: inactive | Potency [2]: inactive

CCNc1nc(Cl)nc(NC(C)(C)C#N)n1
Potency [1]: inactive | Potency [2]: inactive

CCOC(=O)OC1=C(c2cc(C)ccc2C)C(=O)NC12CCC(OC)CC2 (centres undefined)
Potency [1]: inactive | Potency [2]: inactive

c1ccoc1
Potency [1]: inactive | Potency [2]: inactive

CC(C)[C@@H](C(=O)O[C@@H](C#N)c1cccc(Oc2ccccc2)c1)c1ccc(Cl)cc1
Potency [1]: inactive | Potency [2]: inactive

CCOC(=O)NC(C)(C)Cc1ccc(Cl)cc1
Potency [1]: inactive | Potency [2]: inactive

CC(=O)NC1CCSC1=O (centres undefined)
Potency [1]: inactive | Potency [2]: inactive

CC(O)C(=O)[O][Hg][c]1ccccc1 (centres undefined)
Potency [1]: 12.2 µM (active) | Potency [2]: 12.2 µM (active)

O=C=NC1CCCCC1
Potency [1]: inactive | Potency [2]: inactive

CCCCCCCCCCCCN(C)C
Potency [1]: inactive | Potency [2]: inactive

COc1cc(OC)nc(Oc2cccc(Oc3nc(OC)cc(OC)n3)c2C(=O)O)n1
Potency [1]: inactive | Potency [2]: inactive

O=C1CC[C@@]2(O)[C@H]3Cc4ccc(O)c5c4[C@@]2(CCN3CC2CC2)[C@H]1O5
Potency [1]: inactive | Potency [2]: inactive

COP(=O)(NC(C)=O)SC (centres undefined)
Potency [1]: inactive | Potency [2]: inactive

COC1=CC(=O)O[C@@H](CCc2ccccc2)C1
Potency [1]: inactive | Potency [2]: inactive

CC(=O)OC1(c2ccccc2)CCN(CCc2ccccc2)CC1
Potency [1]: inactive | Potency [2]: inactive

CC(Cc1ccc(OCC(=O)O)cc1)NCC(O)c1csc(C(F)(F)F)n1 (centres undefined)
Potency [1]: inactive | Potency [2]: inactive

CC(C)(C)NCC(O)c1ccccc1Cl (centres undefined)
Potency [1]: inactive | Potency [2]: inactive

Cc1ccc2ccccc2c1
Potency [1]: inactive | Potency [2]: inactive

O=C(O)c1ccc(=O)[nH]c1
Potency [1]: inactive | Potency [2]: inactive

CCOP(=S)(OCC)SCn1nnc2ccccc2c1=O
Potency [1]: inactive | Potency [2]: inactive

Clc1ccc2ccccc2c1
Potency [1]: inactive | Potency [2]: inactive

CCC1(c2ccc(N)cc2)CCC(=O)NC1=O (centres undefined)
Potency [1]: inactive | Potency [2]: inactive

C1CN2CCC1CC2
Potency [1]: inactive | Potency [2]: inactive

CC(C)[C@]12CC(=O)[C@H](C)[C@H]1C2
Potency [1]: inactive | Potency [2]: inactive

OCCN(CCO)CCO
Potency [1]: inactive | Potency [2]: inactive

COc1cc(OC)nc(NC(=O)NS(=O)(=O)c2ncccc2OCC(F)(F)F)n1
Potency [1]: inactive | Potency [2]: inactive

O=[N+]([O-])c1cc(C(F)(F)F)c(Cl)c([N+](=O)[O-])c1Nc1ncc(C(F)(F)F)cc1Cl
Potency [1]: 30.6 µM (active) | Potency [2]: 77 µM (active)

O=C1CN=C(c2ccccc2)c2cc([N+](=O)[O-])ccc2N1
Potency [1]: inactive | Potency [2]: inactive

N#CC(Cl)(Cl)Cl
Potency [1]: inactive | Potency [2]: inactive

CC(C)(C)C(=O)CCl
Potency [1]: inactive | Potency [2]: inactive

CCN1CCCC1CNC(=O)C(O)(c1ccccc1)c1ccccc1 (centres undefined)
Potency [1]: inactive | Potency [2]: inactive

Clc1cccc2ccccc12
Potency [1]: inactive | Potency [2]: inactive

Cc1cc(Cl)ccc1OCCCC(=O)O
Potency [1]: inactive | Potency [2]: inactive

CCC[CH2][Sn]([Cl])([Cl])[Cl]
Potency [1]: inactive | Potency [2]: inactive

CC(C)NC(=O)N1CC(=O)N(c2cc(Cl)cc(Cl)c2)C1=O
Potency [1]: inactive | Potency [2]: inactive

CCOC(=O)CBr
Potency [1]: inactive | Potency [2]: inactive

COc1ccccc1OC
Potency [1]: inactive | Potency [2]: inactive

NNC(=O)c1ccccc1
Potency [1]: inactive | Potency [2]: inactive

CNC(=O)/C=C(\C)OP(=O)(OC)OC
Potency [1]: inactive | Potency [2]: inactive

CN(CCCC(=O)c1cccnc1)N=O
Potency [1]: inactive | Potency [2]: inactive

Cc1ccc(-c2nc3ccc(C)cn3c2CC(=O)N(C)C)cc1
Potency [1]: inactive | Potency [2]: inactive

O=Cc1ccc(Cl)cc1Cl
Potency [1]: inactive | Potency [2]: inactive

CC(C)N(C(=O)SC/C(Cl)=C/Cl)C(C)C
Potency [1]: inactive | Potency [2]: inactive

CC(=NC#N)N(C)Cc1ccc(Cl)nc1
Potency [1]: inactive | Potency [2]: inactive

O=C(O)Cc1ccccc1
Potency [1]: inactive | Potency [2]: inactive

CN1[C@@H]2CC[C@H]1CC(OC(=O)c1cc(Cl)cc(Cl)c1)C2 (some centres undefined)
Potency [1]: inactive | Potency [2]: inactive

Clc1cc(Cl)c(-c2cc(Cl)c(Cl)cc2Cl)cc1Cl
Potency [1]: inactive | Potency [2]: inactive

O=S(=O)(O)C(F)(F)C(F)(F)C(F)(F)C(F)(F)C(F)(F)C(F)(F)C(F)(F)C(F)(F)F
Potency [1]: inactive | Potency [2]: inactive

Nc1c(Br)cc(Br)c2c1C(=O)c1ccccc1C2=O
viability change, negative = cytotoxic [1]: 10% [at 18.9 µM] | activity change, negative = cytotoxicity [2]: -19.1% [at 18.9 µM]

CCCN(CC1CC1)c1c([N+](=O)[O-])cc(C(F)(F)F)cc1[N+](=O)[O-]
Potency [1]: inactive | Potency [2]: inactive

Nc1ccc(Cl)c(Cl)c1
Potency [1]: inactive | Potency [2]: inactive

Cc1ccccc1C(=O)Nc1cccc(OC(C)C)c1
Potency [1]: inactive | Potency [2]: inactive

Nc1ccc(Cl)cc1C(=O)c1ccccc1
Potency [1]: inactive | Potency [2]: inactive

Oc1ccc(C(=C(Cl)Cl)c2ccc(O)cc2)cc1
Potency [1]: inactive | Potency [2]: inactive

C=C(C)C(=O)OCCCCOC(=O)C(=C)C
Potency [1]: inactive | Potency [2]: inactive

N#Cc1c(Cl)c(Cl)c(Cl)c(C#N)c1Cl
Potency [1]: inactive | Potency [2]: inactive

CCS(=O)(=O)C(C)(C)S(=O)(=O)CC
Potency [1]: inactive | Potency [2]: inactive

OC(Cc1ccccc1Cl)(Cn1[nH]cnc1=S)C1(Cl)CC1 (centres undefined)
Potency [1]: inactive | Potency [2]: inactive

CCCOC(=O)c1ccccc1C(=O)OCCC
Potency [1]: inactive | Potency [2]: inactive

FC(Cl)(Cl)Cl
Potency [1]: inactive | Potency [2]: inactive

N#CCCO
Potency [1]: inactive | Potency [2]: inactive

O=C(CBr)Nc1ccc(Cl)cc1C(=O)c1ccccc1F
Potency [1]: inactive | Potency [2]: inactive

O=[N+]([O-])O[C@H]1CO[C@H]2[C@@H]1OC[C@H]2O[N+](=O)[O-]
Potency [1]: inactive | Potency [2]: inactive

C[N+](C)(C)CC(=O)[O-]
Potency [1]: inactive | Potency [2]: inactive

CCC(CC)Nc1c([N+](=O)[O-])cc(C)c(C)c1[N+](=O)[O-]
Potency [1]: inactive | Potency [2]: inactive

CCCC[n+]1ccccc1C
Potency [1]: inactive | Potency [2]: inactive

N#Cc1ccc(Cl)cc1
Potency [1]: inactive | Potency [2]: inactive

COP(=O)(OC)O/C(C)=C/C(=O)N(C)C
Potency [1]: inactive | Potency [2]: inactive

CNC(=O)Oc1cccc2c1OC(C)(C)C2
Potency [1]: inactive | Potency [2]: inactive

CNC(=O)O/N=C/C(C)(C)S(C)(=O)=O
Potency [1]: inactive | Potency [2]: inactive

CCC/C(=N\OCC)C1=C(O)CC(CC(C)SCC)CC1=O (centres undefined)
Potency [1]: inactive | Potency [2]: inactive

CSSC
Potency [1]: inactive | Potency [2]: inactive

CN(C)c1ccccc1
Potency [1]: inactive | Potency [2]: inactive

ClC(Cl)Br
Potency [1]: inactive | Potency [2]: inactive

O=c1c(C2CC(c3ccc(-c4ccc(Br)cc4)cc3)Cc3ccccc32)c(O)sc2ccccc12 (centres undefined)
Potency [1]: inactive | Potency [2]: inactive

CC(=O)O.CC(=O)O.CC(=O)O.CC(=O)O.CC(=O)O.CC(=O)O.CC(=O)O.O.O.[Cr].[Cr].[Cr]
Potency [1]: inactive | Potency [2]: inactive

COC(=O)N(C(=O)N1CO[C@@]2(C(=O)OC)Cc3cc(Cl)ccc3C2=N1)c1ccc(OC(F)(F)F)cc1
Potency [1]: inactive | Potency [2]: inactive

OCCSSCCO
Potency [1]: inactive | Potency [2]: inactive

O=C([O-])c1ccccn1.O=C([O-])c1ccccn1.O=C([O-])c1ccccn1.[Cr+3]
Potency [1]: inactive | Potency [2]: inactive

CSC1=N[C@@](C)(c2ccccc2)C(=O)N1Nc1ccccc1
Potency [1]: inactive | Potency [2]: inactive

O=NN1CCCCC1
Potency [1]: inactive | Potency [2]: inactive

O=c1[nH]c2ccccc2c(=O)o1
Potency [1]: inactive | Potency [2]: inactive

Cc1ccc(S(=O)(=O)N[C@@H](CCCCN)C(=O)CCl)cc1
Potency [1]: inactive | Potency [2]: inactive

Cc1ccccc1O
Potency [1]: inactive | Potency [2]: inactive

COc1ccc2c3c1O[C@H]1[C@H](O)CC[C@H]4[C@@H](C2)N(C)CC[C@@]341
Potency [1]: inactive | Potency [2]: inactive

O=C(Cl)OCCOCCOC(=O)Cl
Potency [1]: inactive | Potency [2]: inactive

COC(=O)N(C(=O)N1COC2(C(=O)OC)Cc3cc(Cl)ccc3C2=N1)c1ccc(OC(F)(F)F)cc1 (centres undefined)
Potency [1]: inactive | Potency [2]: inactive

ClC1=C(Cl)C2(Cl)C3C(Cl)C=CC3C1(Cl)C2(Cl)Cl (centres undefined)
Potency [1]: inactive | Potency [2]: inactive

O=P1(NCCCl)OCCCN1CCCl (centres undefined)
Potency [1]: inactive | Potency [2]: inactive

Clc1ccc(Cl)c(Cl)c1
Potency [1]: inactive | Potency [2]: inactive

Nc1ccc([N+](=O)[O-])cc1[N+](=O)[O-]
Potency [1]: inactive | Potency [2]: inactive

ClC(Br)Br
Potency [1]: inactive | Potency [2]: inactive

O=C(O)C(F)(F)C(F)(F)C(F)(F)C(F)(F)C(F)(F)C(F)(F)C(F)(F)C(F)(F)C(F)(F)C(F)(F)F
Potency [1]: inactive | Potency [2]: inactive

CCN(Cc1ccc(Cl)nc1)/C(=C/[N+](=O)[O-])NC
Potency [1]: inactive | Potency [2]: inactive

CC#Cc1cc(C)nc(Nc2ccccc2)n1
Potency [1]: inactive | Potency [2]: inactive

N=C(N)[Se]
Potency [1]: inactive | Potency [2]: inactive

CC(C)=CC1C(C(=O)OC(C#N)c2cccc(Oc3ccccc3)c2)C1(C)C (centres undefined)
Potency [1]: inactive | Potency [2]: inactive

Clc1ccc(C(Cl)(Cl)Cl)cn1
Potency [1]: inactive | Potency [2]: inactive

O=C1OC(CCN2CCCCC2)OC1(c1ccccc1)c1ccccc1 (centres undefined)
Potency [1]: inactive | Potency [2]: inactive

O=C1C(Cl)C(CCl)CN1c1cccc(C(F)(F)F)c1 (centres undefined)
Potency [1]: inactive | Potency [2]: inactive

CC(C)CCCCCCCOP(=O)(Oc1ccccc1)Oc1ccccc1
Potency [1]: inactive | Potency [2]: inactive

Oc1c(Cl)c(Cl)cc(Cl)c1Cl
Potency [1]: inactive | Potency [2]: inactive

Nc1c(Oc2ccccc2)cc(O)c2c1C(=O)c1ccccc1C2=O
Potency [1]: inactive | Potency [2]: inactive
